Sampled rows, rich in hits. Any-hit rate of the full collection: about 5.7%.
HT1080NT lethal: kills 2HG-producing HT-1080-NT fibrosarcoma cells. HT-1080-NT fibrosarcoma viability, CellTiter-Glo ATP luminescence, 48 h. Potency, µM (highest dose often 46.1 µM), for inactives: top-dose activity, negative = less viability, usual class: cytotoxic. 360,000 compounds, 1.6% hits. AID 686970;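 also: NT is the 2HG producing partner of a matched IDH1 knockdown line; 0% = DMSO-treated cells and -100% = media-only wells without cells; nearly all actives have a fitted effect of over 55% in size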
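Read-out is CellTiter-Glo luminescence after 10 minutes at room temperature, following 48 hours' compound treatment of HT-1080-NT cells (750 cells/well, RPMI, 5% FBS, 37 degrees C).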
HT1080 IDH1KD tx: HT-1080 IDH1 knockdown cell toxicity (counter line); 360,000 compounds, 2% hits; HT-1080 IDH1 knockdown viability, ATP luminescence, 48 h; Potency, µM (top dose mostly 46.1 µM), for the others: at the highest dose activity, negative = toxicity, actives largely listed as cytotoxic;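 also: 0% = DMSO wells and -100% = cell-free medium wells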
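CellTiter-Glo luminescence after 48 h compound exposure at 37 degrees C of IDH1-knockdown HT-1080 cells in 5% FBS RPMI. %Activity scaled between DMSO wells and cell-free media wells, with curves fitted and assigned curve classes.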
KB-3-1 tox: kills parental KB-3-1 adenocarcinoma cells; KB-3-1 viability, CellTiter-Glo ATP luminescence, 72 h; Potency, µM (top dose mostly 46.1 µM), actives largely listed as cytotoxic; 400,000 compounds, 1.4% hits; AID 1347075; also: nearly all actives have a fitted effect of over 60% in size
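Cells are dispensed, compounds pinned in, plates held at 37 °C for 72 h, then CellTiter-Glo is added and luminescence read after 10 minutes. Cell line: parental KB-3-1 in phenol-red-free DMEM, 10% FBS.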
KB-V1 MDR tox: KB-V1 MDR subline cytotoxicity | KB-V1 MDR cells viability, CellTiter-Glo, 72 h | 400,000 compounds, 3.4% hits | Potency, µM (titrated, usually from 46.1 µM), usual class: cytotoxic; also: nearly all actives have a fitted effect of over 60% in size
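Readout: CellTiter-Glo luminescence, 10 min after addition. Cells: KB-V1 MDR subline, 72 h at 37 degrees C with compound. Analysis: corrected, normalized data fitted to concentration-effect curves.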
The depositor's hits bear a star; i = inactive; ? = inconclusive; / = no result given. Calls follow the shape of the dose curve; as a rule, active = well fitted curve in the direction sought with a large enough effect; inconclusive = small, poorly fitted or top-dose-only effect, or another doubt; inactive = no such curve, though single readings can be large; an effect the other way counts as inactive or inconclusive. Unless noted, % is scaled to controls: 0 for no effect and ±100 for the full control effect; potency is read from the fitted curve at half-maximal effect.

SMILES | HT1080NT lethal | HT1080 IDH1KD tx | KB-3-1 tox | KB-V1 MDR tox
Cc1ccc(OCC(O)CNC2CCCC2)c(C)c1 (configuration not stated) | -17% | -16% | i | i
CCOc1ccc(CCNC(=O)CCc2c(C)nc3c(c(C)nn3-c3ccccc3)c2C)cc1OCC | / | / | i | i
Cc1ccc(/C=C/C(=O)c2c(C)nc3ccccn23)cc1 | ? | -21% | 18µM* | i
Cc1ccc2c(c1)CCC2=O | / | / | i | i
CCCCCCC(=O)Nc1ccc(C(=O)N/N=C/c2cccnc2)cc1 | 23µM* | 8.2µM* | ? | i
CCOC(=O)C1=C(C)NC(C)=C(C(=O)OCC)C1/C=C/c1ccccc1OC | -7% | -6% | i | 21µM*
c1ccc(C2[C@H]3CN(Cc4cccnc4)[C@H](c4ccccc4)C34CC2(c2cccnc2)C4)cc1 (some centres not stated) | ? | ? | ? | 21µM*
Cc1cccc(-c2noc(-c3ccc(N4CCCC4)c([N+](=O)[O-])c3)n2)c1 | / | / | i | i
O=[N+]([O-])c1ccc(/C=C/C2=NN(c3ccccc3)C(c3ccco3)C2)o1 (configuration not stated) | -15% | ? | 7.3µM* | ?
COc1ccc(-c2cc(C(F)(F)F)nc(SCC(=O)N3CCCCC3)n2)cc1OC | / | / | i | ?
O=C(NCC(c1ccco1)N1CCc2ccccc21)C(=O)Nc1ccccc1F (configuration not stated) | -3% | -18% | 15µM* | 16µM*
O=C(Cn1c(=O)ccc2cc(S(=O)(=O)N3CCCC3)ccc21)Nc1ccc(Cl)cc1 | / | / | i | i
Cc1ccc(C)c(S(=O)(=O)N2CCN(C(=O)CCNS(=O)(=O)c3ccc(C)c(C)c3)CC2)c1 | -9% | -25% | ? | 2.9µM*
CCOC(=O)c1ccc(-c2ccc3ncnc(NCc4cccs4)c3c2)o1 | / | / | ? | i
C/C(=N\Nc1ccc(F)cc1)c1ccc(N2CCOCC2)c(F)c1 | -14% | -3% | i | i
COc1ccc2[nH]c(=O)c(CN(CC3CCCO3)C(=O)Nc3ccc(F)cc3)cc2c1 (configuration not stated) | -5% | -1% | 13µM* | 2.6µM*
CC(C)(C)c1cc(C(=O)NNc2cccc(Cl)c2)n(Cc2ccccc2)n1 | 21µM* | 18µM* | ? | ?
COc1cc(/C=N/n2c(C)nc3ccccc3c2=O)cc(OC)c1O | 0% | 0% | i | i
CCN(CC)c1ccc(/C=N/NC(=S)NCc2ccccc2)cc1 | 7% | 3% | i | i
Cc1ccc(S(=O)(=O)Nc2cc(C)cc(CCNC=O)c2C)cc1 | 8% | -1% | i | 18µM*
O=C(CCn1c(=O)c2sccc2n(CC(=O)NCc2ccco2)c1=O)NCc1ccccc1 | 0.1µM* | -6% | i | i
CCCN1C(=O)C(Cc2nc3ccccc3c(=O)n2-c2ccc(OC)cc2)c2cc(C)ccc21 (configuration not stated) | / | / | i | i
O=C(NCCc1ccccc1)C1Cc2c(-c3ccccc3Oc3ccccc3)ccnc2O1 (configuration not stated) | ? | ? | i | ?
Cc1ccc2nc(-c3ccco3)c(Nc3ccccc3)n2c1 | -9% | -7% | i | 10µM*
Cc1ccc(N2C(=O)CN(Cc3cccs3)C2=S)cc1C | 8% | 7% | i | i
SMILES | HT1080NT lethal | HT1080 IDH1KD tx | KB-3-1 tox | KB-V1 MDR tox
N#CC1=C(N)Oc2cc(N)ccc2C1C1CC=CCC1 (configuration not stated) | ? | ? | ? | 6.5µM*
COc1ccc(-c2cc(NC=O)c3ncc(-c4ccc(C(C)=O)cc4)n3c2)cc1OC | 16µM* | 13µM* | i | ?
Cc1sc2ncnc(OCC(=O)c3ccc(S(=O)(=O)N4CCCC4)cc3)c2c1C | 7% | -16% | ? | 4.6µM*
CCc1ccc(NC(=O)C2CCN(c3cc(C)nc4c(-c5ccc(Cl)cc5)c(C)nn34)CC2)cc1 | / | / | i | i
Cc1c(N/C(=N/S(=O)(=O)c2ccccc2)c2ccc(Cl)cc2)c(=O)n(-c2ccccc2)n1C | 1% | 8% | i | 23µM*
O=C1CN(C(=O)c2cccc(Br)c2)c2ccccc2N1 | 15µM* | ? | 5.8µM* | 10µM*
COc1ccc(-c2cc(C(F)(F)F)nc(S(=O)(=O)CCCC(=O)Nc3cccc(O)c3)n2)cc1OC | 18µM* | 12µM* | i | i
Cc1c2cnn(CC(=O)NCCc3ccccc3)c(=O)c2c(C)n1Cc1ccccc1Cl | / | / | i | i
CCOC(=O)c1ccc(NC(=O)Nc2ccon2)cc1 | 0.58µM* | 0.92µM* | 0.58µM* | ?

Assay outcomes as filed in PubChem BioAssay.
